Screening results (PubChem)
Rows were chosen to be rich in hits. Some 8.1% of all compounds tested hit in one or more screens of this group.
ELG1 repair inh = ELG1-dependent DNA repair inhibition | 2.3% of 330,000 active | Potency, µM (doses to about 46.1 µM), without a hit: at the highest dose activity change, negative = inhibition, actives largely listed as inhibitors | HEK293T ELG1-luciferase reporter, luminescence, 16 h; DNA damage induced by 5-fluorouridine; note: % is set by controls: 0 for no effect and ±100 for the full control effect; nearly all actives have a fitted effect of over 55% in size
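In this reporter screen, reduction of luminescence relative to DMSO vehicle indicated activity. Compounds and 5-fluorouridine were added together to 2,000 cells per well, incubated for 16 hr at 37 °C, then developed with ONE-Glo.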
KB-V1 cytotox = kills drug-selected multidrug resistant KB-V1 cells; KB-V1 MDR cells viability, CellTiter-Glo, 72 h; Potency, µM (top dose mostly 46.1 µM), hits mostly cytotoxic; 3.4% of 400,000 active; note: % is set by controls: 0 for no effect and ±100 for the full control effect; nearly all actives have a fitted effect of over 60% in size
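Following 72 h at 37 degrees C with compound, KB-V1 cell viability was read by CellTiter-Glo luminescence, medium being phenol-red-free DMEM plus 10% FBS; concentration-response parameters came from normalized, curve-fitted qHTS data.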
SW480 rereplic = induces DNA re-replication in SW480 colon adenocarcinoma cells | Potency, µM (highest dose often 46.1 µM), for inactives: at the top dose re-replication activation, usual class: activators | SW480 DNA re-replication, Hoechst DNA content imaging, 48 h | 1.8% of 340,000 active | AID 624297; note: % of control where 0% means no effect; nearly all actives have a fitted effect of over 55% in size
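250 cells/well; 23 nL cpd via pin tool; 48 hr, 37 C, 5% CO2; Hoechst 40 min; imager read of total nuclear intensity, ex 405/em 500-530 nm.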
KB-3-1 tox = KB-3-1 parental cell cytotoxicity. Potency, µM (highest dose often 46.1 µM), most hits filed as cytotoxic. 1.4% of 400,000 active. AID 1347075. KB-3-1 viability, CellTiter-Glo ATP luminescence, 72 h; note: % is set by controls: 0 for no effect and ±100 for the full control effect; nearly all actives have a fitted effect of over 60% in size
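Cytotoxicity measured as CellTiter-Glo luminescence after 72 h at 37 C. Compound titrations were pinned onto drug-naive KB-3-1 parental adenocarcinoma cells grown in DMEM with 10% FBS, and normalized data fitted to concentration-response curves.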
MCF10A rerep = induces DNA re-replication in MCF 10a normal breast cells; MCF 10A DNA re-replication, Hoechst nuclear intensity, 48 h; Potency, µM (highest dose often 46.1 µM), for the others: top-dose activity, positive = re-replication, most hits filed as activators; 2.9% of 350,000 active; note: % of control where 0% means no effect; nearly all actives have a fitted effect of over 50% in size
Numbers without * were called inactive; i = inactive; ? = inconclusive; nt = no result shown; [ ] = dose if it differs, or a comment. Calls come from the whole dose curve; as a rule, active = well fitted curve in the direction sought with a large enough effect; inconclusive = small, poorly fitted or top-dose-only effect, or another doubt; inactive = no such curve, though single readings can be large; an effect the other way counts as inactive or inconclusive. Potency is the fitted concentration of half-maximal effect.

SMILES	ELG1 repair inh	KB-V1 cytotox	SW480 rereplic	KB-3-1 tox	MCF10A rerep
Cc1cc(NC(=O)c2cc(-c3ccc(C)s3)nc3ccccc23)no1	-4%	i	-1%	i	1%
O=C(Nc1ccc(Cl)c(Cl)c1)c1ccc(Cn2c(=O)[nH]c3ccsc3c2=O)cc1	-18%	i	1%	?	16µM*
CN(C(=O)CSC(=O)c1ccccc1)c1ccccc1	-4%	i	-10%	i	-8%
CCOC(=O)c1nnc(-c2ccccc2)nc1NCc1ccc(Cl)cc1	?	i	1%	i	?
Cc1ccc(-c2nc3ccccc3o2)cc1NC(=S)NC(=O)/C=C/c1ccco1	?	?	8.2µM*	13µM*	7.3µM*
C1=Cc2ccccc2/C1=C\c1cc[cH-]c1.[Fe+2].c1cc[cH-]c1	nt	?	nt	i	nt
COc1ccc(-c2noc(C3CC(=O)N(c4ccccc4)C3)n2)c(OC)c1 (stereo not given)	nt	i	nt	i	nt
CC(C)OCCCNc1ncnc2c1[nH]c1ccccc12	9.2µM*	?	0%	7.3µM*	-5%
COc1ccc2c(c1)CC/C(=C/c1cc(OC)c(OC)c(OC)c1)C2=O	18µM*	i	4%	i	?
Cc1ccc(C(=O)NCc2ccc(N3CCN(C)CC3)cc2)cc1C	?	?	2%	i	1.6µM*
O=C(CN1CCOCC1)Nc1ncc(Cc2cccc(Cl)c2)s1	5%	i	8.2µM*	i	?
Cc1ccc(Cn2ncc3c(NCCCN4CCOCC4)ncnc32)cc1	-18%	i	1%	i	3%
CCCn1c(SCC(=O)N2CCCC2=O)nc2ccccc2c1=O	-4%	i	-5%	i	?
O=C(NC1CCCCC1)c1ccc(S(=O)(=O)c2ccccc2Cl)c([N+](=O)[O-])c1	5.8µM*	nt	nt	nt	nt
Cc1ccc(-c2nc3ccccc3s2)cc1NC(=S)NC(=O)/C=C/c1ccco1	0%	?	?	?	26%
C=CCN1C(=O)c2ccc(C(=O)N3CCN(S(=O)(=O)c4cccc([N+](=O)[O-])c4)CC3)cc2C1=O	-1%	i	-17%	i	3%
Cc1ccc(-c2nc(CCN3C(=O)c4ccccc4C3=O)cs2)cc1	23%	13µM*	3%	i	?
COc1ccc2nc(SCc3cccc(C)c3)nc(C)c2c1	?	16µM*	-43%	i	?
Cc1ccc2[nH]c3c(=O)n(N)c(C)nc3c2c1	?	i	6.5µM*	i	31%
COc1cc(/C=N/OCC(=O)Nc2ccc(OC(F)F)cc2)ccc1OCc1ccccc1	?	8.2µM*	?	23µM*	?
CC(=O)Nc1ccc(Nc2nnc(-c3ccc(C)c(S(=O)(=O)NCC4CCCO4)c3)c3ccccc23)cc1 (stereo not given)	21µM*	i	-7%	i	-5%
Cc1cc(Nc2ccccc2)n(-c2nc3ccccc3[nH]2)n1	-26%	?	14%	?	?
COc1ccc(/C=N/NC(=S)Nc2ccccc2[N+](=O)[O-])cc1O	?	12µM*	?	?	?
Nc1c(-c2cccc(Cl)c2)cnn1-c1cccc(C(F)(F)F)c1	0%	21µM*	3%	?	11%
O=c1c2ccccc2oc2cc(NCCCn3ccnc3)ccc12	?	i	?	i	21µM*
SMILES	ELG1 repair inh	KB-V1 cytotox	SW480 rereplic	KB-3-1 tox	MCF10A rerep
Cc1c(/C(O)=C2/C(=O)C(=O)N(Cc3cccnc3)C2c2ccccn2)cnn1-c1ccccc1 (stereo not given)	?	i	-23%	i	0%
CCCCc1ccc(/C(C)=N/Nc2cc(N3CCOCC3)nc(C)n2)cc1	0%	?	?	i	21µM*
N#CC1c2ccccc2-c2ccccc2N1C(=O)c1ccccc1 (stereo not given)	nt	15µM*	nt	?	nt
Cc1nc(-c2ccccc2)sc1C1(C)CC(c2cccc([N+](=O)[O-])c2)=NO1 (stereo not given)	?	i	0%[9.22 µM]	i	1%
C=CCN1CC(=O)N2C(c3ccccc3)c3[nH]c4ccccc4c3C[C@H]2C1=O (stereo not given in full)	1%	i	?	6.5µM*	4%
Cc1cc(C)cc(NC(=O)/C=C/c2ccc([N+](=O)[O-])s2)c1	-1%	?	?	6.5µM*	4.1µM*
CC1=C(C(N)=O)C(c2ccc(F)cc2)n2nc(-c3ccc(N(C)C)cc3)nc2N1 (stereo not given)	nt	i	nt	i	nt
CCCCN(c1ccccc1)c1ncnc(N)c1[N+](=O)[O-]	2.6µM*	i	-7%	i	-6%
COc1ccc(N2CCN(C(=O)Cn3cnc4sc(C)c(S(=O)(=O)N5CCCCC5)c4c3=O)CC2)cc1	nt	i	nt	i	nt
Cc1cc(/C=C2/NC(=O)NC2=O)c(C)n1-c1ccncc1	-7%	?	-12%	i	0%
CCCCS(=O)CC(O)CSc1nc(-c2ccc(OC)cc2)cc(-c2ccccc2)c1C#N (stereo not given)	nt	i	nt	i	nt
COc1ccc(Cc2c(-c3ccc(C)cc3)nc3cc(C)c(Br)c(C)n23)c(C)c1	nt	i	nt	i	nt
C[C@@H]1C(c2ccc(F)cc2)=NN(c2ccccc2)[C@H]1C(=O)N1CCOC1=O	-25%	i	3%	?	?
COc1ccccc1N=CC=C1OC(C)(C)C(C)(C)O1	?	i	?	i	21µM*
O=CN1CCN(S(=O)(=O)c2ccc(S(=O)(=O)NC3CCCCC3)cc2)CC1	0%	i	-6%	i	-14%
COc1ccccc1Nc1nc(N)nc(-c2oc3ccccc3c2C)n1	11%	i	7.3µM*	i	?
CC1(C)CC2CC(C)(CN2C(=O)NC(=O)c2ccccc2)C1 (stereo not given)	5%	?	0%	i	3%
Cc1c(C(=O)NCc2ccccn2)oc2c(Cl)cccc12	?	8.2µM*	0%	i	12%
Cc1ccc(CNC(=O)Cc2ccc(NC(=O)N3CCSc4ncccc43)cc2)cc1	nt	i	nt	i	nt
CCOC(=O)C1CCN(CC(C)(C)NS(=O)(=O)c2ccc(Cl)cc2)CC1	-4%	i	10%	i	15µM*
CCOC(=O)c1ccccc1NC(=O)c1c(F)c(F)c(F)c(F)c1F	7%	i	?	i	21µM*
O=C(Cn1cc(C(F)(F)F)ccc1=O)NCCc1ccc(Cl)cc1Cl	7%	i	2%	i	-6%
